# According to PubChem BioAssay (Tox21):
# A number with no mark means an inactive call. Records with an inconclusive call do not appear. Where a call stands in place of a potency, no number is given. The source made the active and inactive calls. Unless noted, calls come from the whole dose curve.
# Experiments:
# [1] = Nuclear factor erythroid 2-related factor 2/antioxidant responsive element (Nrf2/ARE) small molecule agonists: qHTS cell viability counter screen in human keratinocytes (AID 1919968; active = well fitted curve in the direction sought with a large enough effect in the repeat runs; an effect the other way counts as inactive or inconclusive; note: nearly all actives have a fitted effect of over 55% in size; note: potency is the fitted concentration of half-maximal effect)
# Method in brief: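 After a 5 h attachment period, ARE-reporter keratinocytes were dosed with compounds in DMSO and then cultured 23 h at 37 C. Cell viability came from CellTiter-Fluor signal read after a further 1 h.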
# [2] = Nuclear factor erythroid 2-related factor 2/antioxidant responsive element (Nrf2/ARE) small molecule agonists: luciferase reporter gene qHTS assay in human keratinocytes (AID 1919969); note: nearly all actives have a fitted effect of over 35% in size; note: potency is the fitted concentration of half-maximal effect
# [3] = molecular target: Gonadotropin-releasing hormone receptor (Homo sapiens) (UniProt P30968); experiment: Human gonadotropin-releasing hormone receptor (GnRHR) small molecule agonists, calcium flux assay in GnRHR-HEK293 cells (AID 1920063); note: nearly all actives have a fitted effect of over 35% in size
# Sequence of Gonadotropin-releasing hormone receptor (Homo sapiens) (P30968 whole entry, looked up): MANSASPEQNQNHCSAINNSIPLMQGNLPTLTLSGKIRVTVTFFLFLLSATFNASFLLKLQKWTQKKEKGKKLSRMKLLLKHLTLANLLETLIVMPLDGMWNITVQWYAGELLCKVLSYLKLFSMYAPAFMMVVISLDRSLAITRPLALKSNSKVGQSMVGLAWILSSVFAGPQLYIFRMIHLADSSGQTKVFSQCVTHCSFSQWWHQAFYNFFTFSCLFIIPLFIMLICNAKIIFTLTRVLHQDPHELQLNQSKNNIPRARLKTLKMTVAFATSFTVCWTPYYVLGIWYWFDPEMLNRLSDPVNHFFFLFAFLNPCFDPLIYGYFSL
# Method in brief: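 We seeded human GnRHR-expressing HEK293 cells for 18 hours, loaded them with calcium dye for an hour at 37 C, added test compounds, and recorded fluorescence intensity kinetically for three minutes.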
# [4] = molecular target: KiSS-1 receptor (Homo sapiens) (UniProt Q969F8); experiment: Human kisspeptin (KISS1R) small molecule agonists, calcium flux assay in KISS1R-HEK293 cells (AID 1920064; active = well fitted curve in the direction sought with a large enough effect in the repeat runs; an effect the other way counts as inactive or inconclusive)
# Sequence of KiSS-1 receptor (Homo sapiens) (Q969F8 whole entry, looked up): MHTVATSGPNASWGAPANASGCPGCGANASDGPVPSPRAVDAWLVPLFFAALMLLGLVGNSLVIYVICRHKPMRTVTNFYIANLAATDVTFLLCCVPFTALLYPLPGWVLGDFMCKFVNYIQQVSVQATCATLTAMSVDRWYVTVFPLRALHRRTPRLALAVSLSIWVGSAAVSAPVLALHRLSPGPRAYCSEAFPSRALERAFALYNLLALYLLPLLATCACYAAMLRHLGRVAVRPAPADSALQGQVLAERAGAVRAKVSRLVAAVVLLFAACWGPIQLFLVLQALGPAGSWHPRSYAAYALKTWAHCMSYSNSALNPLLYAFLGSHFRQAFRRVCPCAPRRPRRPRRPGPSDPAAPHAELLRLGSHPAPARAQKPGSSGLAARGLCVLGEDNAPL
# Method in brief: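 Kinetic calcium assay, 1 s sampling over 3 min at Ex/Em 480/540, in HEK293 cells engineered with human KISS1R; compounds delivered in DMSO after 1 h dye loading.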
# [5] = G protein-coupled receptor (GPCR) small molecule agonists, calcium flux assay: HEK293 wild type cell line counter screen (AID 1920065); note: potency is the fitted concentration of half-maximal effect
# Method in brief: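 Calcium-sensitive dye, loaded 1 h at 37 C into cells cultured 18 h, reports compound-evoked calcium release as fluorescence (Ex/Em 480/540), measured over 3 min. Agonist mode; 15-point titrations, triplicate.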
# [6] = p53 small molecule agonists, cell-based qHTS assay with human liver microsomes (AID 1963577); note: potency is the fitted concentration of half-maximal effect
# Method in brief: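 p53RE-bla cells, 4,000/well, compound added after 5 h, with human liver microsomes 0.5 mg/mL and NADPH 0.5 mg/mL final; 16 h at 37 C, then LiveBLAzer 2 h RT, fluorescence.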
# [7] = p53 small molecule agonists, cell-based qHTS assay with human liver microsomes: qHTS cell viability counter screen (AID 1963579); note: nearly all actives have a fitted effect of over 45% in size
# Method in brief: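 p53RE-bla cells, 4,000/well, dosed 5 hours after plating, with human liver microsomes (0.5 mg/mL final) plus NADPH (0.5 mg/mL final), 16 hours at 37 C. Viability read as CellTiter-Glo luminescence after 30 min at room temperature.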
# [8] = p53 small molecule agonists, cell-based qHTS assay with rat liver microsomes: qHTS cell viability counter screen (AID 1963580); note: nearly all actives have a fitted effect of over 45% in size
# Method in brief: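 In HCT-116 cells carrying a p53 response element-bla reporter, compounds were metabolically activated in situ by rat liver microsomes with NADPH over 16 h. Cell ATP content then served as the cytotoxicity measure.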
# [9] = p53 small molecule agonists, cell-based qHTS assay: qHTS cell viability counter screen (AID 1963581); note: nearly all actives have a fitted effect of over 45% in size; note: potency is the fitted concentration of half-maximal effect
# Method in brief: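 Following 5 h attachment, HCT-116 p53RE-bla cells took up compound for 16 h at 37 C; the reporter was read with B/G FRET substrate (2 h RT), and viability then via CellTiter-Glo ATP luminescence.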
# [10] = p53 small molecule agonists, cell-based qHTS assay (AID 1963582; active = well fitted activation curve with a large enough effect in the signal ratio in the repeat runs, not every such curve was filed as active; the % refers to the signal ratio)
# Method in brief: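 In this cell-based concentration-response screen, a p53 response element drives beta-lactamase; cells received DMSO-borne compounds after 5 h culture and were incubated a further 16 h before FRET substrate development.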
# [11] = molecular target: 5-hydroxytryptamine receptor 2A (Homo sapiens) (UniProt P28223); experiment: 5-hydroxytryptamine receptor 2A (HTR2A) small molecule antagonists, cell-based qHTS assay (AID 1963586); note: nearly all actives have a fitted effect of over 45% in size; note: potency is the fitted concentration of half-maximal effect
# Sequence of 5-hydroxytryptamine receptor 2A (Homo sapiens) (P28223 whole entry, looked up): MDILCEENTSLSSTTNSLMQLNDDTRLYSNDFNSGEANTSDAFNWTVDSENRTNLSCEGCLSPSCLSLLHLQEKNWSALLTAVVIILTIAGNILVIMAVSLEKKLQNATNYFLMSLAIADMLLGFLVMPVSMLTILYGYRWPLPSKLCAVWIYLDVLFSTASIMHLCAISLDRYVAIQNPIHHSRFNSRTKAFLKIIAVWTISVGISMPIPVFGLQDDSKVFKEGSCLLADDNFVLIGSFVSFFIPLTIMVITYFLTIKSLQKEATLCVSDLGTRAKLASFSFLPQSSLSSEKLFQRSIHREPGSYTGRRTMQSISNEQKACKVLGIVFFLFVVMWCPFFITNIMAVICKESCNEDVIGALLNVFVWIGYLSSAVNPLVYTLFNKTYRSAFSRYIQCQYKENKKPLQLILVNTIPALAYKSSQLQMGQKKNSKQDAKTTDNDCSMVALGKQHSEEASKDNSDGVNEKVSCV
# Method in brief: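 Antagonist-mode intracellular calcium assay: DOI (4 nM) added after 5 min compound pre-incubation at room temperature to dye-loaded HTR2A-CHO cells. Fluorescence followed for 3 min, sampled every second.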
# [12] = molecular target: 5-hydroxytryptamine receptor 2A (Homo sapiens) (UniProt P28223); experiment: 5-hydroxytryptamine receptor 2A (HTR2A) small molecule agonists, cell-based qHTS assay (AID 1963587); note: nearly all actives have a fitted effect of over 30% in size; note: potency is the fitted concentration of half-maximal effect
# Method in brief: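 HTR2A-CHO cells, plated 18 h at 37 C/5% CO2, dye-loaded 1 h at 37 C; compounds in DMSO added by pin tool (agonist mode). Intracellular calcium flux read as kinetic fluorescence on FDSS over 2 min at 1 s intervals.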
# [13] = molecular target: Muscarinic acetylcholine receptor M1 (Homo sapiens) (UniProt P11229); experiment: Cholinergic receptor muscarinic 1 (CHRM1) small molecule antagonists, cell-based qHTS assay (AID 1963588); note: nearly all actives have a fitted effect of over 40% in size; note: potency is the fitted concentration of half-maximal effect
# Sequence of Muscarinic acetylcholine receptor M1 (Homo sapiens) (P11229 whole entry, looked up): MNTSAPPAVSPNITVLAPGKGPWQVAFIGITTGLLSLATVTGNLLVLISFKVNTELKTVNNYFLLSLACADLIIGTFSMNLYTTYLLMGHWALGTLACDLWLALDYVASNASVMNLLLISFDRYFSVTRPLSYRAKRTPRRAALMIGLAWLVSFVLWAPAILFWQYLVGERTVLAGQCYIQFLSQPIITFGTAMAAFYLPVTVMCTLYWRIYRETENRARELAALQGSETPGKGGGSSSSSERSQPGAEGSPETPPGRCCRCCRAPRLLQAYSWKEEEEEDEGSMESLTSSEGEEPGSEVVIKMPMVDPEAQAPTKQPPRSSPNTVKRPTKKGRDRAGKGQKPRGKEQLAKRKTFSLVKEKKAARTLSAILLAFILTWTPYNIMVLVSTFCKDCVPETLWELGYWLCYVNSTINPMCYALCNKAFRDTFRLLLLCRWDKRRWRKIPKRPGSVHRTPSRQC
# Method in brief: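 CHRM1-CHO calcium-flux assay, antagonist mode. Cells were seeded 18 h, dye-loaded 1 h at 37 C and given compound for 5 min at RT, then acetylcholine was added at 50nM. FDSS fluorescence was read 3 min; 15 concentrations, three runs.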
# [14] = molecular target: Muscarinic acetylcholine receptor M1 (Homo sapiens) (UniProt P11229); experiment: Cholinergic receptor muscarinic 1 (CHRM1) small molecule agonists, cell-based qHTS assay (AID 1963589); note: nearly all actives have a fitted effect of over 35% in size
# Method in brief: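 Measures agonist-induced intracellular calcium rise. Stable human CHRM1 CHO line, 1 h dye load at 37 C, compounds from DMSO, kinetic fluorescence read.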
# [15] = cAMP Responsive Elements (CRE) small molecule agonists, cell-based qHTS assay (AID 1963590)
# Method in brief: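 A CRE-responsive beta-lactamase reporter in HEK 293T cells was used. Treatment ran 3 h at 37 C; detection used LiveBLAzer B/G FRET substrate for 2 h at room temperature.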
# [16] = cAMP Responsive Elements (CRE) small molecule antagonists, cell-based qHTS assay (AID 1963591; active = well fitted inhibition curve with a large enough effect in the signal ratio in the repeat runs, not every such curve was filed as active; the % refers to the signal ratio; note: potency is the fitted concentration of half-maximal effect)
# Method in brief: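 HEK293T cells carrying a CRE-driven beta-lactamase reporter receive compound and NKH477 (0.25 uM final) for 3 h. Fluorescence from LiveBLAzer B/G FRET substrate is read after 2 h at room temperature.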
# [17] = molecular target: Beta-2 adrenergic receptor (Homo sapiens) (UniProt P07550); experiment: Adrenergic beta2 receptor (ADRB2) small molecule antagonists, cell-based qHTS assay (AID 1963592); note: series mostly up to about 92 µM; nearly all actives have a fitted effect of over 50% in size
# Sequence of Beta-2 adrenergic receptor (Homo sapiens) (P07550 whole entry, looked up): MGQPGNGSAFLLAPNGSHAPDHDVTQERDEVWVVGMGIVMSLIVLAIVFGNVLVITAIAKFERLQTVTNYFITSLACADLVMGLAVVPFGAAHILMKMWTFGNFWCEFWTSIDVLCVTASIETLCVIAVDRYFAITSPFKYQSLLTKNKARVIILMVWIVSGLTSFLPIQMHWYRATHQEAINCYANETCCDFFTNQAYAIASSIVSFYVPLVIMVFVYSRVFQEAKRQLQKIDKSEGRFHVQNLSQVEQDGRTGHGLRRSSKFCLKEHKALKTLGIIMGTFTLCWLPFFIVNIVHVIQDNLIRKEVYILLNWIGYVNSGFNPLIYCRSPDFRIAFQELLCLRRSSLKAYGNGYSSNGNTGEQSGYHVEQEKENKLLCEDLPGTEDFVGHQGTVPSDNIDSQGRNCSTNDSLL
# Method in brief: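 Cells (CHO, stable ADRB2 overexpression) incubated 18-20hr at 37C; compounds added from DMSO; agonist mix (1nM isoproterenol, 100uM IBMX, 25uM Ro-20-1724) added; 0.5hr RT; d2-cAMP and anti-cAMP-cryptate added; 1hr RT; 665/615 nm read.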
# [18] = molecular target: D(2) dopamine receptor (Homo sapiens) (UniProt P14416); experiment: Dopamine D2 receptor (DRD2) small molecule agonists, cell-based qHTS assay (AID 1963594); note: nearly all actives have a fitted effect of over 35% in size; note: potency is the fitted concentration of half-maximal effect
# Sequence of D(2) dopamine receptor (Homo sapiens) (P14416 whole entry, looked up): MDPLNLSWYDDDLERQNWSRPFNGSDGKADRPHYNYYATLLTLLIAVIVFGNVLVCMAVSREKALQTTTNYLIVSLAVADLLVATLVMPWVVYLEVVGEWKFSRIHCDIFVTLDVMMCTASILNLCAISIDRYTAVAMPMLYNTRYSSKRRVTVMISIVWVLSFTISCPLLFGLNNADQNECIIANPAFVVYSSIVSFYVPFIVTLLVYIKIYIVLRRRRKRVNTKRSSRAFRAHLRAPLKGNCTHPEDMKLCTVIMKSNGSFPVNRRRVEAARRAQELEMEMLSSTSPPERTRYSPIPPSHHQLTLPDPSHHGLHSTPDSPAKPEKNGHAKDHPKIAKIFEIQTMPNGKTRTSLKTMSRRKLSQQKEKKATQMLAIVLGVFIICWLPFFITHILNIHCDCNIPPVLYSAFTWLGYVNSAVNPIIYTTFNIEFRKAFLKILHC
# Method in brief: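 HEK293 cells stably expressing DRD2 were cultured 24 h at 37 C, then given Ro20-1724 (0.1 mM final) and compounds for 10 min at room temperature. NKH477 (200nM) was then added for 30 min. cAMP was read by HTRF.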
# [19] = molecular target: D(2) dopamine receptor (Homo sapiens) (UniProt P14416); experiment: Dopamine D2 receptor (DRD2) small molecule antagonists, cell-based qHTS assay (AID 1963595; active = well fitted inhibition curve with a large enough effect in the signal ratio in the repeat runs, with a control signal flat; the % refers to the signal ratio)
# Method in brief: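 Antagonist mode in DRD2-HEK293 cells: after compound addition with 0.1 mM Ro20-1724, cells received quinpirole (12 nM) and NKH477 (200 nM) for 30 min at room temperature; HTRF cAMP read after 1 h detection.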
# [20] = p53 small molecule agonists, cell-based qHTS assay with rat liver microsomes (AID 1963578)
# Method in brief: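 p53RE-bla cells, 4,000/well, pre-incubated 5 h, then given compounds plus rat liver microsomes (0.5 mg/mL final) and NADPH (0.5 mg/mL final). Incubation 16 h at 37 C; beta-lactamase reporter read by LiveBLAzer fluorescence after 2 h at room temperature.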
SMILES,Potency [1],Potency [2],Potency [3],Potency [4],Potency [5],Potency [6],Potency [7],Potency [8],Potency [9],Potency [10],Potency [11],Potency [12],Potency [13],Potency [14],Potency [15],Potency [16],Potency [17],Potency [18],Potency [19],Potency [20]
CN(C)C(=O)Nc1cccc(OC(=O)NC(C)(C)C)c1,inactive,inactive,inactive,inactive,inactive,inactive,inactive,inactive,inactive,inactive,inactive,inactive,inactive,inactive,inactive,inactive,inactive,inactive,inactive,
c1cc[c]([Sb]([c]2ccccc2)[c]2ccccc2)cc1,inactive,12.2 µM (active),inactive,inactive,inactive,inactive,,inactive,,,inactive,inactive,inactive,inactive,,,,inactive,,inactive
N[C@@H]1C[C@H]1c1ccccc1,inactive,inactive,inactive,inactive,inactive,inactive,inactive,inactive,inactive,inactive,inactive,8.49 µM (active),inactive,inactive,inactive,,inactive,inactive,,
CC(C)(C)NCC(O)c1ccccc1Cl (configuration not stated),inactive,inactive,inactive,inactive,inactive,inactive,inactive,inactive,inactive,,,inactive,,inactive,,inactive,inactive,,,
N#Cc1c(-c2ccc(Cl)cc2)[nH]c(C(F)(F)F)c1Br,10.9 µM (active),9.69 µM (active),inactive,inactive,2.45 µM (active),inactive,,,inactive,,,inactive,16.8 µM (active),inactive,,,,inactive,,inactive
CNC(C)Cc1ccc2c(c1)OCO2 (configuration not stated),inactive,84.3 µM (active),inactive,inactive,inactive,inactive,inactive,inactive,,inactive,1.03 µM (active),0.602 µM (active),inactive,inactive,inactive,inactive,,,,
CC(C)(C)c1ccc(OP(=O)(Oc2ccccc2)Oc2ccccc2)cc1,inactive,inactive,inactive,inactive,inactive,inactive,inactive,inactive,,inactive,8.45 µM (active),inactive,inactive,,inactive,inactive,inactive,inactive,inactive,
Nc1ccc(Cl)cc1C(=O)c1ccccc1F,inactive,inactive,inactive,inactive,inactive,inactive,,inactive,,,,inactive,inactive,inactive,inactive,,inactive,inactive,inactive,inactive
Oc1ccc2ccc3cccc4ccc1c2c34,inactive,61.1 µM (active),inactive,inactive,inactive,inactive,inactive,inactive,inactive,inactive,inactive,inactive,inactive,inactive,inactive,,,,,
O=C(O)CCCCCCNC1c2ccccc2CCc2ccccc21,inactive,inactive,inactive,inactive,inactive,inactive,,inactive,,,inactive,inactive,inactive,inactive,inactive,inactive,inactive,inactive,,inactive
CCOP(=O)(OCC)O/C(=C/Cl)c1ccc(Cl)cc1Cl,inactive,inactive,inactive,inactive,inactive,2.57 µM (active),inactive,inactive,inactive,,,,inactive,inactive,,,inactive,inactive,inactive,
CCN1CCC2(CC1)COc1cc3c(cc12)N(C(=O)c1ccc(-c2ccc(-c4nnc(C)o4)cc2C)cc1)CC3,25.2 µM (active),inactive,inactive,inactive,inactive,inactive,,,42.2 µM (active),,,,,inactive,,,inactive,inactive,inactive,inactive
COP(=O)(OC)O/C(=C\Cl)c1cc(Cl)c(Cl)cc1Cl,inactive,68.6 µM (active),inactive,inactive,inactive,40.8 µM (active),inactive,inactive,inactive,inactive,inactive,inactive,,inactive,inactive,,,inactive,inactive,
Nc1cc(Cl)ccc1O,inactive,52.7 µM (active),inactive,inactive,inactive,inactive,inactive,inactive,inactive,,inactive,inactive,,inactive,inactive,inactive,inactive,inactive,inactive,
O=C(Nc1ccc2[nH]ccc2c1)c1cc2cc(F)ccc2n1Cc1cccc(F)c1,24.3 µM (active),inactive,inactive,inactive,inactive,inactive,,inactive,,,inactive,inactive,inactive,inactive,inactive,61.1 µM (active),inactive,inactive,,inactive
Cc1cccc(OP(=O)(Oc2cccc(C)c2)Oc2cccc(C)c2)c1,inactive,inactive,inactive,inactive,inactive,inactive,inactive,inactive,inactive,inactive,inactive,inactive,inactive,inactive,,inactive,inactive,inactive,inactive,
CCCCCCCC(=O)Cl,inactive,inactive,inactive,inactive,inactive,inactive,inactive,inactive,inactive,,inactive,inactive,inactive,inactive,,inactive,inactive,0.0017 µM (active),inactive,
